# Data: paper PMC11062922 (Nature Chemical Biology, 2023)
# Like-named read-outs stand apart in the source and are kept apart here.
# Legend:
# Set-up in all cases: species or system human, MV4-11 + K-562 + COLO205 + SK-N-BE2 + OVCAR-8
# ADCK1 = conditions: read-out: apparent Kd; compound concentrations: 100 nM and 1000 nM (sheet 'Samples'), CATDS: 3.00594248157054E-2; n = 1
# ADRBK1 = conditions: read-out: apparent Kd; compound concentrations: 100 nM and 1000 nM (sheet 'Samples'), CATDS: 2.4838233603700199E-2; n = 1
# AKT1 = conditions: read-out: apparent Kd; compound concentrations: 100 nM and 1000 nM (sheet 'Samples'), CATDS: 2.84891592844819E-2; n = 1
# AKT2 = conditions: read-out: apparent Kd; compound concentrations: 100 nM and 1000 nM (sheet 'Samples'), CATDS: 2.9280872528565802E-2; n = 1
# CDK16 = conditions: read-out: apparent Kd; compound concentrations: 100 nM and 1000 nM (sheet 'Samples'), CATDS: 6.3577465529015803E-2; n = 1
# CDK17 = conditions: read-out: apparent Kd; compound concentrations: 100 nM and 1000 nM (sheet 'Samples'), CATDS: 3.37360280865171E-2; n = 1
# CDK1 = conditions: read-out: apparent Kd; compound concentrations: 100 nM and 1000 nM (sheet 'Samples'), CATDS: 2.7245131481605699E-2; n = 1
# CDK2 = conditions: read-out: apparent Kd; compound concentrations: 100 nM and 1000 nM (sheet 'Samples'), CATDS: 4.36970242470427E-2; n = 1
# CDK6 = conditions: read-out: apparent Kd; compound concentrations: 100 nM and 1000 nM (sheet 'Samples'), CATDS: 3.4671115454836803E-2; n = 1
# CDK9 = conditions: read-out: apparent Kd; compound concentrations: 100 nM and 1000 nM (sheet 'Samples'), CATDS: 2.7346087342078398E-2; n = 1
# CDKL5 = conditions: read-out: apparent Kd, compound concentrations: 100 nM and 1000 nM (sheet 'Samples'), n = 1
# CLK1 = conditions: read-out: apparent Kd; compound concentrations: 100 nM and 1000 nM (sheet 'Samples'), CATDS: 3.0051387692213001E-2; n = 1
# CLK2 = conditions: read-out: apparent Kd; compound concentrations: 100 nM and 1000 nM (sheet 'Samples'), CATDS: 4.01054923107644E-2; n = 1
# CLK4 = conditions: read-out: apparent Kd; compound concentrations: 100 nM and 1000 nM (sheet 'Samples'), CATDS: 3.8689764998843801E-2; n = 1
# DYRK1A = conditions: read-out: apparent Kd; compound concentrations: 100 nM and 1000 nM (sheet 'Samples'), CATDS: 7.8363262326560101E-2; n = 1
# GSK3A = conditions: read-out: apparent Kd, compound concentrations: 100 nM and 1000 nM (sheet 'Samples'), n = 1
# GSK3B = conditions: read-out: apparent Kd, compound concentrations: 100 nM and 1000 nM (sheet 'Samples'), n = 1
# ICK = conditions: read-out: apparent Kd; compound concentrations: 100 nM and 1000 nM (sheet 'Samples'), CATDS: 0.15504301579156199; n = 1
# MAP2K1 = conditions: read-out: apparent Kd; compound concentrations: 100 nM and 1000 nM (sheet 'Samples'), CATDS: 2.5511986591555801E-2; n = 1
# MAP2K2 = conditions: read-out: apparent Kd; compound concentrations: 100 nM and 1000 nM (sheet 'Samples'), CATDS: 2.5311950645342699E-2; n = 1
# MAPK7 = conditions: read-out: apparent Kd; compound concentrations: 100 nM and 1000 nM (sheet 'Samples'), CATDS: 2.4862770710026599E-2; n = 1
# NQO1 = conditions: read-out: apparent Kd; compound concentrations: 100 nM and 1000 nM (sheet 'Samples'), CATDS: 3.3718961414702597E-2; n = 1
# PIM1 = conditions: read-out: apparent Kd; compound concentrations: 100 nM and 1000 nM (sheet 'Samples'), CATDS: 3.8297140879790803E-2; n = 1
# PIM2 = conditions: read-out: apparent Kd; compound concentrations: 100 nM and 1000 nM (sheet 'Samples'), CATDS: 4.1089094062549299E-2; n = 1
# PRKACG = conditions: read-out: apparent Kd; compound concentrations: 100 nM and 1000 nM (sheet 'Samples'), CATDS: 4.2614442075595102E-2; n = 1
# PYGL = conditions: read-out: apparent Kd; compound concentrations: 100 nM and 1000 nM (sheet 'Samples'), CATDS: 2.55419672432197E-2; n = 1
# RIOK2 = conditions: read-out: apparent Kd; compound concentrations: 100 nM and 1000 nM (sheet 'Samples'), CATDS: 2.90661770930771E-2; n = 1
# ACVR1 = conditions: read-out: apparent Kd; compound concentrations: 100 nM and 1000 nM (sheet 'Samples'), CATDS: 0.17536774799610499; n = 1
# BCR = conditions: read-out: apparent Kd; compound concentrations: 100 nM and 1000 nM (sheet 'Samples'), CATDS: 0.114797180795753; n = 1
# CSNK2A1;CSNK2A3 = conditions: read-out: apparent Kd; compound concentrations: 100 nM and 1000 nM (sheet 'Samples'), CATDS: 0.137145274912611; n = 1
# CSNK2A2 = conditions: read-out: apparent Kd; compound concentrations: 100 nM and 1000 nM (sheet 'Samples'), CATDS: 0.22568308322630501; n = 1
# ACVR1B = conditions: read-out: apparent Kd, n = 1
# NQO2 = conditions: read-out: apparent Kd; compound concentrations:100 nM and 1000 nM (sheet 'Samples'); n = 1
# TGFBR1 = conditions: read-out: apparent Kd; compound concentrations:100 nM and 1000 nM (sheet 'Samples'); n = 1
# TGFBR2 = conditions: read-out: apparent Kd; compound concentrations:100 nM and 1000 nM (sheet 'Samples'); n = 1
# TNIK = conditions: read-out: apparent Kd; compound concentrations:100 nM and 1000 nM (sheet 'Samples'); n = 1
# DDR1 = conditions: read-out: apparent Kd; compound concentrations: 100 nM and 1000 nM (sheet 'Samples'), CATDS: 0.15549636172905901; n = 1
# JAK2 = conditions: read-out: apparent Kd; compound concentrations: 100 nM and 1000 nM (sheet 'Samples'), CATDS: 0.70328815445029103; n = 1
# MAPK14 = conditions: read-out: apparent Kd; compound concentrations: 100 nM and 1000 nM (sheet 'Samples'), CATDS: 0.189242383322658; n = 1
# NLK = conditions: read-out: apparent Kd; compound concentrations: 100 nM and 1000 nM (sheet 'Samples'), CATDS: 0.152320021786015; n = 1
smiles,measurement,setting,value
O=C(Nc1n[nH]c2nnc(-c3cccnc3)cc12)C1CC1.O=C(O)C(F)(F)F [SB-675259-M],potency estimated from few doses,ADCK1,1030 nM
same,potency estimated from few doses,ADRBK1,2130 nM
same,potency estimated from few doses,AKT1,1240 nM
same,potency estimated from few doses,AKT2,1130 nM
same,potency estimated from few doses,CDK16,151 nM
same,potency estimated from few doses,CDK17,726 nM
same,potency estimated from few doses,CDK1,1460 nM
same,potency estimated from few doses,CDK2,366 nM
same,potency estimated from few doses,CDK6,671 nM
same,potency estimated from few doses,CDK9,1440 nM
same,potency estimated from few doses,CDKL5; CATDS: 8.0435969039111696E-2,87 nM
same,potency estimated from few doses,CLK1,1030 nM
same,potency estimated from few doses,CLK2,454 nM
same,potency estimated from few doses,CLK4,498 nM
same,potency estimated from few doses,DYRK1A,92.6 nM
same,potency estimated from few doses,GSK3A; CATDS: 0.62281927903821299,0.113 nM
same,potency estimated from few doses,GSK3B; CATDS: 0.401572679379325,0.279 nM
same,potency estimated from few doses,ICK,14.7 nM
same,potency estimated from few doses,MAP2K1,1890 nM
same,potency estimated from few doses,MAP2K2,1960 nM
same,potency estimated from few doses,MAPK7,2120 nM
same,potency estimated from few doses,NQO1,727 nM
same,potency estimated from few doses,PIM1,512 nM
same,potency estimated from few doses,PIM2,426 nM
same,potency estimated from few doses,PRKACG,389 nM
same,potency estimated from few doses,PYGL,1880 nM
same,potency estimated from few doses,RIOK2,1160 nM
COc1cccc(-n2ncc3c(N/N=C/c4ccc(S(C)(=O)=O)cc4)ncnc32)c1 [GW811168X],potency estimated from few doses,ACVR1,555 nM
same,potency estimated from few doses,BCR,1420 nM
same,potency estimated from few doses,CDKL5; CATDS: 0.10101184649506401,2130 nM
same,potency estimated from few doses,CSNK2A1;CSNK2A3,907 nM
same,potency estimated from few doses,CSNK2A2,365 nM
same,potency estimated from few doses,GSK3A; CATDS: 0.157775642803201,677 nM
same,potency estimated from few doses,GSK3B; CATDS: 0.15091586406642499,740 nM
COc1ccc(-c2cc(-c3c[nH]nc3-c3ccccn3)ccn2)cc1 [GW679410X],potency estimated from few doses,ACVR1B; compound concentrations:100 nM and 1000 nM (sheet 'Samples'),686 nM
same,potency estimated from few doses,NQO2,168 nM
same,potency estimated from few doses,TGFBR1,170 nM
same,potency estimated from few doses,TGFBR2,1290 nM
same,potency estimated from few doses,TNIK,1140 nM
COc1ccc(-c2nn3ncccc3c2-c2ccnc(Nc3ccc(F)c(F)c3)n2)cc1 [GW827396X],potency estimated from few doses,"ACVR1B; compound concentrations: 100 nM and 1000 nM (sheet 'Samples'), CATDS: 0.188759897575135",1020 nM
same,potency estimated from few doses,DDR1,1770 nM
same,potency estimated from few doses,JAK2,73 nM
same,potency estimated from few doses,MAPK14,1010 nM
same,potency estimated from few doses,NLK,1900 nM
